# Source: PubChem BioAssay AID624504 (Sanford-Burnham Center for Chemical Genomics, 2012)
# The campaign covered roughly 5,000 compounds. About 3,900 (78%) were called active. So high a share suggests a set chosen from earlier hits. A selection follows. Values without a mark were called inactive. No stated cut-off is given here; in the data, active means inhibition above about 22%; inactive means the rest.
# Experiment: fluorescence retest of MPTP screen hits in isolated mitochondria, single concentration (AID 624504);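 further: 0% = DMSO vehicle and 100% = positive control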
# Details: membrane potential, Rhodamine 123 fluorescence, at 10 µM, hits give high values
row,Structure (SMILES),inhibition
1,S=C(NCCCc1ccccc1)Nc1ccc(Br)cc1,91.8% (active)
2,COc1cccc(CNc2nc(NCc3ccccc3OC)nc3ccsc23)c1,121% (active)
3,O=C(CSc1nc(-c2ccccc2)cs1)Nc1cccc([N+](=O)[O-])c1,80.1% (active)
4,CC(=N\NC(=O)c1cc(Br)ccc1O)/C(=N/O)C(=O)Nc1ccccc1,78.4% (active)
5,O=C(Nc1cccc(S(=O)(=O)Nc2ccc(Cl)cc2)c1)c1ccc2c(c1)OCCO2,80.9% (active)
6,O=C(Nc1ccc2ccccc2c1)Nc1ccc2snnc2c1,47.9% (active)
7,CCNCCC(=O)N1c2ccccc2Sc2ccc(NC(=O)OCC)cc21,-7.23%
8,Cc1nnc(NC(=O)Nc2ccc(Cl)c(Cl)c2)s1,94% (active)
9,CC(=O)c1c(C)[nH]c(C(=O)COC(=O)c2cccc(S(=O)(=O)N(C)c3ccccc3)c2)c1C,90.1% (active)
10,Oc1c(Cl)cc(Cl)c(Cl)c1Cc1c(O)c(Cl)cc(Cl)c1Cl,16.1%
11,Cc1cc(C)cc(NS(=O)(=O)c2ccc(Oc3ncc(C(F)(F)F)cc3Cl)cc2)c1,93.4% (active)
12,C/C(=N\NC(=O)c1ccc(C)cc1)C1C(=O)c2ccccc2C1=O,58% (active)
13,CC(=O)c1c(C)[nH]c(C(=O)OCC(=O)Nc2sc3c(c2C#N)CCCC3)c1C,82.4% (active)
14,Cc1cccc(NC(=O)Nc2cccc(Oc3c(F)c(F)c(F)c(F)c3F)c2)c1,62.1% (active)
15,O=C1CCCN1CCCNC(=S)Nc1ccc(F)c(Cl)c1,90.3% (active)
16,COc1ccccc1Oc1ccc(S(=O)(=O)Nc2cccnc2)cc1,70.1% (active)
17,O=C1c2ccccc2C2=Nc3ccccc3SC(c3ccccc3F)C12 (centres undefined),59% (active)
18,S=C(NCc1ccc(Cl)cc1)NC1CCCCC1,92.6% (active)
19,O=C(c1ccncc1)N1CCN(S(=O)(=O)c2cc(C(F)(F)F)cc(C(F)(F)F)c2)CC1,99.7% (active)
20,CCc1ccc(NC(=O)Nc2ccncc2)cc1,71.8% (active)
21,O=C(Cc1ccc(-n2c(=O)[nH]c3ccccc3c2=O)cc1)N1CCN(c2cccc(Cl)c2)CC1,49.8% (active)
22,Cc1cc(C(=O)CSc2nc(N)cc(=O)[nH]2)c(C)n1Cc1ccco1,46.4% (active)
23,Cc1cc(C)cc(NC(=S)NCc2ccc(F)cc2)c1,57.4% (active)
24,Cc1cc(NC(=O)Nc2ccc(Cl)cc2)n(-c2ccccc2)n1,76.2% (active)

row,Structure (SMILES),inhibition
1,O=[N+]([O-])c1cc(Br)c(O)c(/C=N/Nc2nc3ccccc3s2)c1,65.6% (active)
2,COc1ccc(/C=C(/CC(=O)Nc2ccc(C)cc2)c2nc3ccccc3s2)cc1,-7.49%
3,Cc1nc2ccccc2cc1OCc1ccc(F)cc1,100% (active)
4,Cc1cc2ncn(CCCCOc3ccccc3)c2cc1C,36.7% (active)
5,C=CCC1(CC=C)CCCN1C(=O)c1cc(COc2ccc(-n3cncn3)cc2)on1,103% (active)
6,Fc1cc(F)c2nc(Nc3nc4c(F)cccc4s3)sc2c1,69.9% (active)
7,O=C(Nc1ccc(OC(F)(F)F)cc1)c1ccc2c(c1)no[n+]2[O-],88.6% (active)
8,CCc1cc2c(N3CCN(c4nnc(CC)s4)CC3)ncnc2s1,41.8% (active)
9,O=C(NNc1ccccc1Cl)C(O)(c1cccc(C(F)(F)F)c1)c1cccc(C(F)(F)F)c1,83.9% (active)
10,Cc1csc(NC(=S)Nc2cccc(Cl)c2)n1,73.4% (active)
11,Cc1cc(C(=O)CSc2nc(N)cc(=O)[nH]2)c(C)n1-c1cccc(F)c1,59% (active)
12,O=C(NC1CCN(Cc2ccccc2)CC1)c1cc(Br)c(Br)[nH]1,9.55%
13,COc1ccc(NC(=O)Nc2ccc3nsnc3c2)cc1,84.7% (active)
14,COC(=O)c1ccc(NC(=O)c2ccccc2NS(=O)(=O)c2ccccc2)cc1,93.2% (active)
15,CCCCCCCCCCCCN1C(=O)CSC1c1cccnc1 (centres undefined),19.9%
16,O=C(COC(=O)c1ccccc1NC(=O)c1ccco1)Nc1ccc2c(c1)OC(F)(F)O2,16.6%
17,COC(=O)c1sccc1NC(=O)CSc1ccccc1NS(=O)(=O)c1cc(Cl)ccc1Cl,90.9% (active)
18,COc1ccc(NS(=O)(=O)c2cc(NC(=O)CC(=O)c3ccc([N+](=O)[O-])cc3)ccc2C)cc1,66.5% (active)
19,COc1cc(NC(=O)Nc2ccc(C)cc2)cc([N+](=O)[O-])c1,95.5% (active)
20,COc1ccc(/C=C2/SC(=O)N(CCCCCC(=O)Nc3ccccc3C(=O)O)C2=S)cc1,46.1% (active)
21,O=C(Nc1nnc(S(=O)(=O)N2CCCCCC2)s1)c1cccc(Br)c1,99.7% (active)
22,CCn1c(CNC(=O)c2cc(OC)c(OC)c(OC)c2)cc2cc(C)ccc21,72.8% (active)
23,COc1ccc(S(=O)(=O)Nc2ccc3oc(C)c(C(C)=O)c3c2)cc1,63.9% (active)
24,O=C(NC(Nc1nc2ccc([N+](=O)[O-])cc2s1)(C(F)(F)F)C(F)(F)F)c1ccccc1,81.4% (active)

row,Structure (SMILES),inhibition
1,Cc1ccc2c(c1)C1CN(C)CCC1N2S(=O)(=O)c1ccc(Oc2ccc([N+](=O)[O-])cc2)cc1 (centres undefined),-16.2%
2,CS(=O)(=O)c1sc(C(=O)NC(=S)Nc2ccc(OC(F)(F)F)cc2)c2c1C=CCC2,71.2% (active)
3,CSc1nccc(NC(=O)c2ccc(C(C)(C)C)cc2)n1,91.4% (active)
4,O=C(/C=C(O)/C=C/c1ccc(O)cc1)/C=C/c1ccc(O)cc1,70.7% (active)
5,CCCCOc1ccc(CSC(=N)N)cc1[N+](=O)[O-],-5.28%
6,Cc1ccc(F)cc1NC(=O)Cc1nn(C)c(=O)c2ccccc12,29.6% (active)
7,CSCCC(NC(=O)c1cc([N+](=O)[O-])cc([N+](=O)[O-])c1)c1nc2ccccc2[nH]1 (centres undefined),81.7% (active)
8,CC(C)OCCCNc1ncnc2c1[nH]c1ccc(F)cc12,110% (active)
9,Brc1ccc(CSc2ccc(-c3ccco3)nn2)cc1,-1.72%
10,O=C(NCCc1ccc2c(c1)OCCO2)c1cc2ccccc2o1,51.1% (active)
11,Cc1ccc(CC(=O)Nc2ccc(OC(F)F)c(Cl)c2)cc1C,89.8% (active)
12,O=C(Nc1nc2c(F)cc(F)cc2s1)C1COc2ccccc2O1 (centres undefined),76.6% (active)
13,Cc1onc(-c2ccccc2)c1C(=O)NNC(=S)NC(=O)c1ccc(F)cc1,2.46%
14,Cc1cc(C)c(NC(=O)C[N+](C)(C)CC(O)COc2cccc3ccccc23)c(C)c1 (centres undefined),-17%
15,O=C(Nc1ccc(Cl)cc1)Nc1ccc(Oc2cccnc2)nc1,94.2% (active)
16,O=[N+]([O-])c1ccc(N/N=C/c2ccccc2)cc1,81.9% (active)
17,Cc1ccc(NC(=O)CN(C)CC(=O)Nc2cccc(F)c2)cc1[N+](=O)[O-],100% (active)
18,COc1ccc(CCNc2cc(N3CCN(C(=O)c4ccccc4OC)CC3)ccc2[N+](=O)[O-])cc1OC,47.7% (active)
19,Cc1cc(C)c(SCCc2ccncc2)c(C)c1,95.5% (active)
20,CCCCC(=O)NNC(=S)NC(=O)C(c1ccccc1)c1ccccc1,-2.85%
21,CS(=O)(=O)N(CC(=O)Nc1ccc(Cl)c(Cl)c1)C1CCCCC1,82.4% (active)
22,CCc1cc2c(NC3CCCC3)ncnc2s1,59.8% (active)
23,N#CCCN(C(=S)Nc1ccc(Cl)c(Cl)c1)C1CCCCC1,91.7% (active)
24,O=C(c1ccc(N2CCCC2=O)cc1)N1CCN(c2ccc(C(F)(F)F)cc2[N+](=O)[O-])CC1,76% (active)

row,Structure (SMILES),inhibition
1,CN(C)Cc1ccc(F)cc1Sc1cc(Cl)ccc1Cl,-3.35%
2,O=C(c1ccc(Cl)cc1)c1ccc(OCC(O)CN2CCCCC2)cc1 (centres undefined),-2.35%
3,O=C(Nc1ccc(C2CC2(Cl)Cl)cc1)c1cccc([N+](=O)[O-])c1 (centres undefined),78.1% (active)
4,CC(C)(C)c1ccc(SCCc2ccncc2)cc1,98.5% (active)
5,CCCc1ccc(-c2c(C)sc(NC(=O)c3ccnn3C)c2C#N)cc1,90.5% (active)
6,CCCCOC(=O)CNc1nnc(SCC(=O)OCC)[nH]c1=O,-7.97%
7,Cc1ccc(C)c(NC(=S)NNC(=S)Nc2ccc(C(C)C)cc2)c1,85.3% (active)
8,COC(=O)c1c(C)[nH]c(C(=O)/C=C/c2ccc(Cl)cc2)c1C,86.5% (active)
9,S=C(Nc1cccc(Br)c1)N1CCn2cccc2C1c1cccnc1 (centres undefined),94.4% (active)
10,CCCc1nc2scc(-c3ccc(C)cc3)c2c(=O)n1N,20.9% (active)
11,COc1ccc(NS(=O)(=O)c2ccc(Oc3c(C#N)cccc3C#N)cc2)cc1,75.8% (active)
12,COc1ccccc1CNc1nc(Nc2ccccc2Cl)c2sccc2n1,67% (active)
13,CCCc1[nH]nc2c1C(c1c(C)nn(-c3ccccc3)c1Cl)C(C#N)=C(N)O2 (centres undefined),-3.33%
14,COc1ccc(Sc2ccc(NC(=O)c3cccc(Cl)c3)cc2C#N)cc1,77.8% (active)
15,COc1ccc(CNc2ncnc3ccccc23)cc1,71.8% (active)
16,COc1cccc(CNc2nc(NCc3cccs3)nc3ccsc23)c1,102% (active)
17,COc1cc(CNCc2ccc(OC)c3ccccc23)cc(OC)c1OC,75.8% (active)
18,CCNS(=O)(=O)c1ccc(NC(=O)Nc2cccc(C(F)(F)F)c2)cc1,73.9% (active)
19,O=C(Cc1ccsc1)N1CCN(S(=O)(=O)c2cc(C(F)(F)F)cc(C(F)(F)F)c2)CC1,86.7% (active)
20,CSc1nsc(NC(=O)Nc2ccccc2)n1,89.7% (active)
21,S=C(Nc1cccc(Cl)c1)Nc1ccc2cn[nH]c2c1,92.7% (active)
22,COc1ccc(S(=O)(=O)NCCCCOc2ccc(Cl)cc2)cc1,88.4% (active)
